Source: PubChem BioAssay (NCATS)
Where “and” joins values, the source holds several entries; their conditions need not be identical. Equal entries are not always repeated. Inconclusive results are not listed. Entries that show only a call come without a potency. A number with no mark means an inactive call. Calls of active or inactive are those of the source. Unless noted, calls follow the shape of the dose curve; as a rule, active = well fitted curve in the direction sought with a large enough effect; inconclusive = small, poorly fitted or top-dose-only effect, or another doubt; inactive = no such curve, though single readings can be large; an effect the other way counts as inactive or inconclusive.

Legend:
[1] = target: Cellular tumor antigen p53 (Homo sapiens) (UniProt P04637); experiment: Primary qHTS for small molecule compounds that upregulate eGFP-tagged delta133p53alpha (in N-terminal) cells. (AID 2060322); conditions: NCI-H358 eGFP-delta133p53alpha fluorescence, 24 h; activation: stronger effect = higher value; also: nearly all actives have a fitted effect of over 75% in size; also: potency is read from the fitted curve at half-maximal effect
In short: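 NCI-H358 cells pre-induced 24 h with 10 ng/ml doxycycline to express N-terminal eGFP-delta133p53alpha, then dosed 24 h at 37C without doxycycline; fixed, Hoechst-stained, GFP intensity by laser scanning cytometry, normalized to DMSO (0%) and 57.5 uM 5-azacytidine (100%).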

[2] = target: Cellular tumor antigen p53 (Homo sapiens) (UniProt P04637); experiment: Primary qHTS for small molecule compounds that upregulate eGFP-tagged delta133p53alpha (in C-terminal) cells. (AID 2060324); conditions: NCI-H358 delta133p53alpha-eGFP (C-terminal tag), GFP fluorescence imaging, 24 h; series mostly up to 57.5 µM; also: potency is read from the fitted curve at half-maximal effect
In short: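 NCI-H358 cells with doxycycline-inducible D133p53a-eGFP (C-terminal tag), pre-induced 24 h with 100 ng/ml doxycycline, plated 800/well in doxycycline-free medium and treated 24 h at 37 °C with compound titrations. Cells were then fixed and Hoechst-stained, and GFP intensity was read by laser scanning cytometry.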

[3] = target: Aldehyde dehydrogenase, mitochondrial (Homo sapiens) (UniProt P05091); experiment: qHTS for Inhibitors of the Aldehyde Dehydrogenase Family (ALDH2) Validation screens (AID 2061302; active = well fitted inhibition curve with a large enough effect; title and protocol of this record describe different tests); conditions: ALDH inhibition qHTS; series mostly up to 42.6 µM
[4] = target: Retinaldehyde dehydrogenase 3 (Homo sapiens) (UniProt P47895); experiment: qHTS for Inhibitors of the Aldehyde Dehydrogenase Family (ALDH1A3) Validation screen (AID 2061312); conditions: ALDH1A3 enzyme inhibition qHTS validation, fluorescence; series mostly up to 84.7 µM; also: nearly all actives have a fitted effect of over 45% in size
[5] = BET inhibitor-based combinations targeting novel dependencies in MECOM-rearranged (r) AML: SET-2 cell line (AID 2202231); conditions: SET-2 AML cells viability, CellTiter-Glo luminescence, 48 h; viability: stronger effect = lower value, concentration not given here; also: nearly all actives have a fitted effect of over 35% in size; also: potency is read from the fitted curve at half-maximal effect
In short: (§1)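 Luminescent ATP readout (CellTiter-Glo) after 48 hr drug exposure gives viability. Curves span 11 concentrations and are normalized to DMSO and empty wells. Activity is reported as area under the curve and its Z-transform within each cell line.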

[6] = BET inhibitor-based combinations targeting novel dependencies in MECOM-rearranged (r) AML: MV-4-11 cell line (AID 2202233); conditions: MV-4-11 AML viability, CellTiter-Glo luminescence, 48 h; series mostly up to 46 µM; also: nearly all actives have a fitted effect of over 45% in size; also: potency is read from the fitted curve at half-maximal effect
In short: (§2)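 Luminescent ATP readout (CellTiter-Glo, 15 min at room temperature) after 48 hr drug exposure gave viability. Dose-response curves, normalized to DMSO and empty-well controls, were summarized as area under the curve and its mean-centred Z-score.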

[7] = BET inhibitor-based combinations targeting novel dependencies in MECOM-rearranged (r) AML: HNT-34 cell line (AID 2202234); conditions: HNT-34 AML viability, CellTiter-Glo luminescence, 48 h; series mostly up to 46 µM; also: nearly all actives have a fitted effect of over 35% in size; also: potency is read from the fitted curve at half-maximal effect
In short: as §2

[8] = BET inhibitor-based combinations targeting novel dependencies in MECOM-rearranged (r) AML: UCSD-AML1 cell line (AID 2202235); conditions: UCSD-AML1 AML cells viability, CellTiter-Glo, 48 h; series mostly up to 46 µM; also: nearly all actives have a fitted effect of over 40% in size; also: potency is read from the fitted curve at half-maximal effect
In short: as §2

[9] = BET inhibitor-based combinations targeting novel dependencies in MECOM-rearranged (r) AML: AML-191 cell line (AID 2202236; also: nearly all actives have a fitted effect of over 35% in size; also: potency is read from the fitted curve at half-maximal effect); conditions: AML-191 viability, CellTiter-Glo luminescence, 48 h; series mostly up to 46 µM
In short: as §1

[10] = BET inhibitor-based combinations targeting novel dependencies in MECOM-rearranged (r) AML: AML-194 cell line (AID 2202237; also: nearly all actives have a fitted effect of over 40% in size; also: potency is read from the fitted curve at half-maximal effect); conditions: AML-194 (MECOM-r AML) viability, CellTiter-Glo, 48 h; series mostly up to 46 µM
In short: as §1

[11] = BET inhibitor-based combinations targeting novel dependencies in MECOM-rearranged (r) AML: OCI-AML3 cell line (AID 2202232); conditions: CellTiter-Glo luminescence, 48 h; Potency: OCI-AML3 viability; series mostly up to 46 µM; also: nearly all actives have a fitted effect of over 35% in size; also: potency is read from the fitted curve at half-maximal effect
In short: as §1

[12] = target: Retinal dehydrogenase 2 (Homo sapiens) (UniProt O94788); experiment: qHTS for Inhibitors of the Aldehyde Dehydrogenase Family (ALDH1A2) Confirmation screens (AID 2061314); conditions: ALDH1A2 enzyme inhibition qHTS confirmation; series mostly up to 45.9 µM; also: nearly all actives have a fitted effect of over 65% in size
[13] = target: Aldehyde dehydrogenase 1A1 (Homo sapiens) (UniProt P00352); experiment: qHTS for Inhibitors of the Aldehyde Dehydrogenase Family (ALDH1A1) Confirmatory screens (AID 2061316); conditions: ALDH inhibition qHTS; series mostly up to 47.3 µM; also: nearly all actives have a fitted effect of over 65% in size; also: potency is read from the fitted curve at half-maximal effect
[14] = target: Aldehyde dehydrogenase, mitochondrial (Homo sapiens) (UniProt P05091); experiment: qHTS for Inhibitors of the Aldehyde Dehydrogenase Family (ALDH2) Confirmatory screens (AID 2061303; active = well fitted inhibition curve with a large enough effect; title and protocol of this record describe different tests; also: nearly all actives have a fitted effect of over 45% in size); conditions: ALDH inhibition qHTS; series mostly up to 45.4 µM
[15] = qHTS for Inhibitors of the Aldehyde Dehydrogenase Family (ALDH1A2, ALDH1A3, ALDH2, ALDH3A1) (AID 2061307); conditions: ALDH inhibition qHTS; series mostly up to 50.3 µM; also: nearly all actives have a fitted effect of over 50% in size

Cellular tumor antigen p53 (Homo sapiens), sequence (P04637 whole entry, looked up): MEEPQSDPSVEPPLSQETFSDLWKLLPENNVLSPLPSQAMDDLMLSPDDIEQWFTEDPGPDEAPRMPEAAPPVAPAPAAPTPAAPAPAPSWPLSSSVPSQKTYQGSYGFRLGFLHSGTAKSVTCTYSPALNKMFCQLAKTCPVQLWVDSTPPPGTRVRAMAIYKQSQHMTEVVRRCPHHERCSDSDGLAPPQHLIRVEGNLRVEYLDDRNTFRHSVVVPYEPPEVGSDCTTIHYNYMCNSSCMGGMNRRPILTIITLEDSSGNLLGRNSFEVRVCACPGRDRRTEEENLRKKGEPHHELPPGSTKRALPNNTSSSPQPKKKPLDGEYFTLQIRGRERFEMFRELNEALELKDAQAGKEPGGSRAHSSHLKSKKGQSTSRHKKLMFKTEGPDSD

NS(=O)(=O)c1cc2c(cc1Cl)NC=NS2(=O)=O
activation [1]: -10% and -6.71% and -22.3% | Potency [2]: inactive | Potency [3]: inactive | Potency [4]: inactive | viability [5]: 111% | Potency [6]: inactive | Potency [7]: inactive | Potency [8]: inactive | Potency [9]: inactive | Potency [10]: inactive

Cc1ccc(N(CC2=NCCN2)c2cccc(O)c2)cc1
activation [1]: -15.3% and 15.9% | Potency [2]: inactive | Potency [3]: inactive | Potency [4]: inactive | viability [5]: 97.5% | Potency [6]: 26.3 µM (active) | Potency [8]: 23.5 µM (active)

NCCCCNCCCN
activation [1]: -3.21% and -16.4% | Potency [2]: inactive | Potency [3]: inactive | Potency [4]: inactive | Potency [5]: 18.6 µM (active) | Potency [6]: 10.5 µM (active) | Potency [7]: 23.5 µM (active)

CNC[C@H](O)c1ccc(O)c(O)c1
activation [1]: 2.51% and 2.46% and 10.6% | Potency [2]: inactive | Potency [3]: inactive | Potency [4]: inactive | viability [5]: 103% | Potency [11]: inactive | Potency [7]: inactive | Potency [8]: inactive | Potency [9]: inactive | Potency [10]: inactive

CC1COc2c(N3CCN(C)CC3)c(F)cc3c(=O)c(C(=O)O)cn1c23 (centres undefined)
activation [1]: 11.7% and -7% and 13.8% | Potency [2]: inactive | Potency [3]: inactive | Potency [4]: inactive | viability [5]: 102% | Potency [6]: inactive | Potency [7]: inactive | Potency [9]: inactive | Potency [10]: inactive

CCCCNc1cc(C(=O)O)cc(S(N)(=O)=O)c1Oc1ccccc1
activation [1]: 1.67% and 7.38% and -16.3% | Potency [2]: inactive | Potency [3]: inactive | Potency [4]: inactive | viability [5]: 115% | Potency [11]: inactive | Potency [7]: inactive | Potency [9]: inactive | Potency [10]: inactive

CCOC(=O)C1=C(O)C(=O)N(Cc2ccccc2)C1
activation [1]: -27.1% | Potency [2]: inactive | Potency [3]: inactive | Potency [4]: inactive | viability [5]: 93.1% | Potency [11]: inactive | Potency [7]: inactive | Potency [8]: inactive | Potency [9]: inactive | Potency [10]: inactive

NCCCCCC(=O)O
activation [1]: 2.82% and -3.41% | Potency [2]: inactive | Potency [3]: inactive | Potency [4]: inactive | viability [5]: 112% | Potency [11]: 0.0037 µM (active) | Potency [7]: inactive | Potency [8]: inactive | Potency [9]: inactive | Potency [10]: inactive

NC(=O)c1ncn([C@@H]2O[C@H](CO)[C@@H](O)[C@H]2O)n1
activation [1]: 6.69% and -41.3% | Potency [2]: inactive | Potency [3]: inactive | Potency [4]: inactive | Potency [5]: 20.9 µM (active) | Potency [6]: 23.5 µM (active) | Potency [7]: 16.6 µM (active)

CN[C@H](CC(C)C)C(=O)N[C@H]1C(=O)N[C@@H](CC(N)=O)C(=O)N[C@H]2C(=O)N[C@H]3C(=O)N[C@H](C(=O)N[C@H](C(=O)O)c4cc(O)cc(O)c4-c4cc3ccc4O)[C@H](O)c3ccc(c(Cl)c3)Oc3cc2cc(c3O[C@@H]2O[C@H](CO)[C@@H](O)[C@H](O)[C@H]2O[C@H]2C[C@](C)(N)[C@H](O)[C@H](C)O2)Oc2ccc(cc2Cl)[C@H]1O
activation [1]: -2.02% | Potency [2]: inactive | Potency [3]: inactive | Potency [4]: inactive | viability [5]: 117% | Potency [6]: inactive | Potency [7]: inactive | Potency [8]: inactive | Potency [9]: inactive | Potency [10]: inactive

CC[C@H](C)C(=O)O[C@H]1CCC=C2C=C[C@H](C)[C@H](CC[C@@H]3C[C@@H](O)CC(=O)O3)[C@H]21
activation [1]: -12.3% | Potency [2]: inactive | Potency [3]: inactive | Potency [4]: inactive | Potency [11]: 11.8 µM (active)

CN(C)C(=O)C(CCN1CCC(O)(c2ccc(Cl)cc2)CC1)(c1ccccc1)c1ccccc1
activation [1]: 62.2% and -46.1% | Potency [2]: inactive | Potency [3]: inactive | Potency [4]: inactive | Potency [5]: 14.8 µM (active) | Potency [6]: 20.9 µM (active) | Potency [7]: 20.9 µM (active)

CN(C)CCC=C1c2ccccc2C=Cc2ccccc21
activation [1]: 5.02% and 17.3% | Potency [2]: inactive | Potency [3]: inactive | Potency [4]: inactive | Potency [11]: 16.6 µM (active) | Potency [6]: 20.9 µM (active) | Potency [7]: 16.6 µM (active) | Potency [8]: inactive

Oc1ccc(/C=C/c2cc(O)cc(O)c2)cc1
activation [1]: 1.67% and -36.3% | Potency [2]: inactive | Potency [3]: inactive | Potency [4]: inactive | Potency [11]: 14.8 µM (active) | Potency [6]: 16.6 µM (active)

CC(C)c1ccc2c(c1)c(SC(C)(C)C)c(CC(C)(C)C(=O)O)n2Cc1ccc(Cl)cc1
activation [1]: 10.9% and -49% | Potency [2]: inactive | Potency [3]: inactive | Potency [4]: inactive | Potency [11]: 20.9 µM (active) | Potency [6]: 20.9 µM (active) | Potency [7]: 23.5 µM (active) | Potency [8]: inactive | Potency [9]: 20.9 µM (active)

COc1ccc(C2CNC(=O)C2)cc1OC1CCCC1 (centres undefined)
activation [1]: 8.47% and 29.3% | Potency [2]: inactive | Potency [3]: inactive | Potency [4]: inactive | Potency [11]: inactive | Potency [6]: inactive | Potency [7]: inactive | Potency [8]: inactive | Potency [9]: inactive | Potency [10]: inactive

NCCc1ccc(O)c(O)c1
activation [1]: -4.36% and 11.8% | Potency [2]: inactive | Potency [3]: inactive | Potency [4]: inactive | viability [5]: 112% | Potency [6]: 18.6 µM (active) | Potency [8]: inactive | Potency [9]: inactive | Potency [10]: inactive

Nc1ncn([C@@H]2O[C@H](CO)[C@@H](O)[C@H]2O)c(=O)n1
Potency [1]: 1.69 µM (active) | Potency [2]: 21.3 µM (active) | Potency [3]: inactive | Potency [4]: inactive | Potency [5]: 1.05 µM (active) | Potency [11]: 5.9 µM (active) | Potency [6]: 3.32 µM (active) | Potency [8]: 4.68 µM (active) | Potency [9]: 5.25 µM (active) | Potency [10]: 16.6 µM (active)

COc1cc(SC)ccc1C(=O)N1CCC(Cc2ccccc2)CC1
activation [1]: 14.6% | Potency [2]: inactive | Potency [3]: inactive | Potency [4]: inactive | viability [5]: 97% | Potency [11]: inactive | Potency [6]: 20.9 µM (active) | Potency [8]: inactive | Potency [9]: inactive | Potency [10]: inactive

Oc1ccccc1O
activation [1]: -3.18% | Potency [2]: inactive | Potency [3]: inactive | Potency [12]: inactive | Potency [13]: 11.3 µM (active)

CCCCC#Cc1nc(NC)c2ncn([C@@H]3O[C@H](CO)[C@@H](O)[C@H]3O)c2n1
activation [1]: -3.87% | Potency [2]: inactive | Potency [14]: inactive | Potency [15]: inactive | Potency [12]: inactive | Potency [13]: inactive
